Screening results deposited in PubChem BioAssay by several laboratories.
S1P3 antagonist – S1P3 receptor antagonists, primary screen, cell-based | inhibition, % at 4.98 µM | AID 485, 2006 | CHO S1P3 NFAT-BLA reporter, FRET fluorescence, antagonist mode | 0.27% of 170,000 active;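 active = inhibition above the plate cutoff, the mean inhibition of test wells on that plate plus 3 SD, cut at about 28% in these data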;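 note: cells challenged with S1P at its EC80 of 0.8 µM; blue over green emission ratio from cleaved BLA substrate after 4 h stimulation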
Target sequence (Q99500 whole entry, looked up): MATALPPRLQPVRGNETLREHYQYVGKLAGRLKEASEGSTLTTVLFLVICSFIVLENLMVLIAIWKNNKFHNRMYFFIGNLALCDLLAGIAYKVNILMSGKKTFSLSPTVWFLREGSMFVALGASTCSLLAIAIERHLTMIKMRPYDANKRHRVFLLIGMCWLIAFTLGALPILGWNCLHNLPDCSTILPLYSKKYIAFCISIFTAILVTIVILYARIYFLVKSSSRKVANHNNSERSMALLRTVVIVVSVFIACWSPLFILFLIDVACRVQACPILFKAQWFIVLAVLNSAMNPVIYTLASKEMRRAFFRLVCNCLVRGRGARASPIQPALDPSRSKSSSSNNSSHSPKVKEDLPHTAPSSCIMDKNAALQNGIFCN
Cl transport mod – KCC2 cotransporter modulators, thallium flux, primary screen, cell-based, HEK293 KCC2, FluoZin-2 fluorescence, MLSMR | KCC2 cells, thallium flux FluoZin-2 fluorescence | AID 1456, 2008 | B-score of Tl+ flux slope (higher = more flux/activation; lower = inhibition) at 10 µM | 2.2% of 190,000 active | Solute carrier family 12 member 5 (Homo sapiens), Q9H2X9;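 active = thallium flux slope and its plate-corrected score both differing from the plate sample mean at a set confidence after two filtering rounds, in either direction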;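 note: slope of fluorescence scaled to starting intensity during 10 to 20 s after thallium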
PGE2 EP2 inh – human EP2 receptor antagonists, primary screen, TR-FRET cAMP, C6 glioma cells | AID 1422, 2008 | C6 glioma cells expressing human EP2; cells stimulated with saturating PGE2 | 0.52% of 260,000 active | inhibition, % at 25 µM | Prostaglandin E2 receptor EP2 subtype (Homo sapiens), P43116;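 active = percent inhibition above 40 after rounding to a whole number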;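 note: rat C6 glioma host cells with rolipram phosphodiesterase inhibitor present; the protocol text gives 20 µM as final concentration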
Target sequence (P43116 whole entry, looked up): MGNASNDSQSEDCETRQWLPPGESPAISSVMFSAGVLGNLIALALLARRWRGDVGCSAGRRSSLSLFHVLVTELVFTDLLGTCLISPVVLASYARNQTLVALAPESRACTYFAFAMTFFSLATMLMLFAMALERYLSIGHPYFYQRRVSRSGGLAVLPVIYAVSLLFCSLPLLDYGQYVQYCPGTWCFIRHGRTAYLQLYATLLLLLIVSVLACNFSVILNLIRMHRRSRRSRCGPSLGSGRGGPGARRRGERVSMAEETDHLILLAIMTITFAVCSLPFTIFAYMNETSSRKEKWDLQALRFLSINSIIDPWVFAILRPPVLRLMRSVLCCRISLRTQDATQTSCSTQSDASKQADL
EP2 mod – EP2 receptor modulators, cAMP readout, primary screen, cell-based, HTRF cAMP, PGE2 stimulation; 0.83% of 260,000 active; EP2-expressing cells, cAMP HTRF FRET, PGE2 co-stimulation; Prostaglandin E2 receptor EP2 subtype (Homo sapiens), P43116; induction, % at 25 µM;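 active = compounds whose cAMP rise, as percent of the full-agonist control response, exceeds 60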;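 note: rat C6 glioma line stably carrying human EP2 under a CMV promoter; the protocol text gives 20 µM as final concentration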
KCC2 sec1 – KCC2 modulators in sodium-free buffer, confirmation, cell-based, HEK293 KCC2, thallium flux, secondary assay; shares compounds with Cl transport mod; FluoZin2 fluorescence; active compounds read high; normalised thallium flux (F/F0 slope) at 10 µM; 15% of 3,700 active; AID 1713, 2009;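 active = thallium flux slope above the same plate's solvent-only control mean plus 3 SD; inconclusive = the two replicate wells disagree; inactive = no significant difference from solvent-only control wells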
KCC2 bumet counter – thallium flux persisting under bumetanide in KCC2 cells, confirmation, counter-screen for KCC2 modulator project, cell-based, HEK293 KCC2, FluoZin2, secondary assay 3; shares compounds with Cl transport mod; HEK293-KCC2 + bumetanide/ouabain; active compounds read high; normalized thallium flux at 10 µM; 49% of 3,700 active;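 active = thallium entry rate above the same plate's blocked-transporter control wells by more than 3 SD; inconclusive = the two repeat wells disagree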;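 note: raw slope of fluorescence over initial fluorescence between 10 and 20 s after thallium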
KCC2 sec2 – KCC2 modulators without ouabain present, confirmation, cell-based, HEK293 KCC2, thallium flux, FluoZin2, secondary assay 2 | thallium flux FluoZin2 fluorescence; actives lie on both sides; F/F0 rise rate, 10–20 s post-thallium | normalized thallium flux at 10 µM | shares compounds with Cl transport mod | 23% of 3,700 active;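 active = thallium flux slope more than 3 SD above or below the plate's solvent-only control mean, mostly below; inconclusive = the two repeat wells disagreed; inactive = no significant shift from solvent-only controls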
HEK293 Tl flux – thallium flux modulation in parental HEK cells, confirmation, counter-screen for KCC2 modulator project, cell-based, counterscreen 1; shares compounds with Cl transport mod; 46% of 3,700 active; HEK293 parental cells, thallium flux FluoZin2, ouabain; baseline-ratio fluorescence slope, 10–20 s after thallium; thallium flux rate (normalised fluorescence) at 10 µM;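 active = thallium flux rate significantly above the same plate's solvent-only control wells, beyond their mean plus 3 SD; inconclusive = the two replicate wells gave conflicting results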
KCC2 ouabain – KCC2 inhibitors and activators, ouabain retest, confirmation, HEK-KCC2 cells; shares compounds with Cl transport mod; HEK293-KCC2, thallium flux FluoZin2 fluorescence; bidirectional: low = inhibitor, high = activator; raw Tl+ flux slope (below DMSO = inhibition, above = activation) at 10 µM; 48% of 3,700 active; AID 1717, 2009;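 active = thallium flux slope beyond 3 SD from same-plate DMSO control mean in most replicates, usually higher, sometimes lower; inconclusive = repeat tests gave conflicting results; inactive = no significant difference from controls in most replicates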;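 note: slope of initial-normalized fluorescence between seconds 10 and 20 after thallium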
HEK counter2 – native HEK Tl+ uptake effects, second counter-screen – HEK cells, counterscreen 2, counter-screen for KCC2 modulator project, confirmation. shares compounds with Cl transport mod. HEK293 parental, thallium flux FluoZin-2 fluorescence slope. thallium flux slope at 10 µM. 33% of 3,700 active;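 active = thallium flux slope above the same plate's solvent-control mean plus 3 SD in both duplicate wells; inconclusive = duplicate wells that disagreed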;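 note: run without ouabain in cells lacking the KCC2 cotransporter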
Of the large screens only hits and unclear results are named; the others gave an inactive call (follow-up assays come after a bar, where shown). The list is not random: actives were taken first. Their share in the collection is about 3.1%.

COc1ccc(NC(=O)N2C3CCCC2CC(NC(C)=O)C3)cc1 (configuration not stated)	none (no result: S1P3 antagonist, Cl transport mod)
O=C(NNS(=O)(=O)c1ccc2ccccc2c1)C1CCN(Cc2ccccc2)CC1	none (no result: S1P3 antagonist, Cl transport mod, PGE2 EP2 inh) | KCC2 sec1 inactive | KCC2 bumet counter inactive | KCC2 sec2 inactive | HEK293 Tl flux inactive | KCC2 ouabain inconclusive | HEK counter2 inactive
COc1cc2cc(C#N)c(SCC(=O)c3ccccc3)nc2cc1OC	none (no result: S1P3 antagonist, Cl transport mod)
COc1cc(S(=O)(=O)N2CCCCC2)ccc1N=Cc1c(O)n(-c2cccc(C)c2)c(=O)[nH]c1=O	none (no result: S1P3 antagonist, Cl transport mod)
O=C(c1cccc(Cl)c1)N1CCN(C2CCCCC2)CC1	none (no result: S1P3 antagonist, Cl transport mod)
CCCC(=O)N1CCN(c2ccc(NC(=O)c3ccc([N+](=O)[O-])o3)cc2)CC1	none (no result: Cl transport mod)
COC(=O)c1ccc(/C(O)=C(\C#N)c2nc3ccccc3s2)cc1	Cl transport mod -6.78 (no result: PGE2 EP2 inh) | KCC2 sec1 inactive | KCC2 bumet counter inactive | KCC2 sec2 inactive | HEK293 Tl flux inactive | KCC2 ouabain 0.0135 | HEK counter2 inactive
CCOc1ccc2[nH]c(=O)c(CN(Cc3ccco3)C(=O)Nc3ccc(F)cc3)cc2c1	none (no result: S1P3 antagonist, Cl transport mod)
Cc1cc(C)c2cc3c(N)c(C(=O)N4CCc5ccccc54)sc3nc2c1	none (no result: S1P3 antagonist, Cl transport mod)
COC(=O)C1=CN(CC2CCCO2)C=C(C(=O)OC)C1c1ccsc1 (configuration not stated)	none
C[C@H]1CC[C@H]2C(=O)N3[C@H](c4cccc(N5CCCC5=O)c4)[C@@H](C)CC[C@H]3C(=O)N2[C@@H]1c1cccc(N2CCCC2=O)c1	Cl transport mod 4.91 (no result: PGE2 EP2 inh) | KCC2 sec1 inactive | KCC2 bumet counter inactive | KCC2 sec2 inconclusive | HEK293 Tl flux inactive | KCC2 ouabain inactive | HEK counter2 inactive
Cc1cc(S(=O)(=O)N(C)CCc2ccccc2)ccc1-n1cnnn1	Cl transport mod -4.61 | KCC2 sec1 inactive | KCC2 bumet counter inactive | KCC2 sec2 0.0241 | HEK293 Tl flux inactive | KCC2 ouabain 0.0158 | HEK counter2 inactive
CC(=O)Nc1ccc(S(=O)(=O)N(C)CC(=O)OCC(=O)N2CCc3ccccc32)cc1	Cl transport mod -3.82 (no result: S1P3 antagonist, PGE2 EP2 inh) | KCC2 sec1 inactive | KCC2 bumet counter inactive | KCC2 sec2 inactive | HEK293 Tl flux inconclusive | KCC2 ouabain 0.0196 | HEK counter2 inconclusive
COc1ccc(C2=CSC3=NNC4(CCCCC4)NN23)cc1	none
CC(C)(C)SCCNC(=O)/C=C/c1cccc([N+](=O)[O-])c1	Cl transport mod 3.7 | KCC2 sec1 inactive | KCC2 bumet counter inactive | KCC2 sec2 inactive | HEK293 Tl flux inactive | KCC2 ouabain inactive | HEK counter2 inactive
O=C(NC1CC1)c1cc2c(s1)-c1ccccc1OC2	none (no result: Cl transport mod) | KCC2 sec1 inactive | KCC2 bumet counter inactive | KCC2 sec2 inactive | HEK293 Tl flux inactive | KCC2 ouabain 0.017 | HEK counter2 inactive
CC1(C)Cc2c(C#N)c(N3CCN(C(=O)c4ccco4)CC3)nc(Cc3ccccc3)c2CO1	none (no result: S1P3 antagonist, Cl transport mod) | KCC2 sec1 inactive | KCC2 bumet counter inactive | KCC2 sec2 inactive | HEK293 Tl flux inconclusive | KCC2 ouabain 0.0171 | HEK counter2 inactive
COC(=O)c1ccccc1NC(=O)CSc1ccc(C)cc1	Cl transport mod -4.3 (no result: S1P3 antagonist) | KCC2 sec1 inactive | KCC2 bumet counter inconclusive | KCC2 sec2 inactive | HEK293 Tl flux inactive | KCC2 ouabain inactive | HEK counter2 inactive
CN(C)CCN(Cc1ccncc1)Cc1ccc2c3ccccc3n(C)c2c1	none (no result: S1P3 antagonist, Cl transport mod)
Cc1nn(C)cc1S(=O)(=O)NCC1(c2ccccc2)CCOCC1	none (no result: S1P3 antagonist, Cl transport mod)
COc1ccc(CN(Cc2cc3ccc(C)cc3[nH]c2=O)C(=S)NC2CCCCC2)cc1	none (no result: S1P3 antagonist, Cl transport mod)
O=C(CSc1ccccc1C(=O)NCc1ccccc1)NC1CCCCCCC1	Cl transport mod -4 | KCC2 sec1 inactive | KCC2 bumet counter inconclusive | KCC2 sec2 0.021 | HEK293 Tl flux inactive | KCC2 ouabain inconclusive | HEK counter2 inactive
Cc1cccc(NC(=S)NNC(=O)c2sccc2C)c1	none (no result: S1P3 antagonist)
CC(=O)c1ccc(C(=O)Nc2nnc(-c3ccc(Cl)cc3)o2)cc1	Cl transport mod 22.1 | KCC2 sec1 0.0219 | KCC2 bumet counter 0.0904 | KCC2 sec2 inconclusive | HEK293 Tl flux 0.0452 | KCC2 ouabain 0.0497 | HEK counter2 0.0158
COc1ccc(OC)c(C2C(C(C)=O)=C(O)C(=O)N2CC#N)c1 (configuration not stated)	none (no result: S1P3 antagonist, Cl transport mod)
Cc1ccc(-c2oc3ccccc3c(=O)c2OCC(=O)O)cc1	none
COc1ccccc1/C=C/C=N/n1c(-c2ccc(F)cc2)n[nH]c1=S	Cl transport mod 5.32 | KCC2 sec1 inactive | KCC2 bumet counter 0.0149 | KCC2 sec2 inactive | HEK293 Tl flux 0.0111 | KCC2 ouabain inactive | HEK counter2 inactive
CN(C)S(=O)(=O)c1ccc(S(=O)(=O)N2CCN(c3nc4ccccc4s3)CC2)cc1	none (no result: S1P3 antagonist, Cl transport mod)
O=C(COc1ccc(Cl)cc1)Nc1nnc(-c2ccc3c(c2)CCCC3)o1	Cl transport mod 6.24 | KCC2 sec1 inconclusive | KCC2 bumet counter 0.0205 | KCC2 sec2 inactive | HEK293 Tl flux inconclusive | KCC2 ouabain 0.0321 | HEK counter2 inconclusive
COc1cc(NS(=O)(=O)c2ccc(NC(=S)NC(=O)CC(C)C)cc2)nc(OC)n1	none (no result: S1P3 antagonist)
N=C(c1ccc2ccccc2c1)c1ccccc1Cc1ccccc1	none (no result: S1P3 antagonist, Cl transport mod)
